FLuc modulator = inhibits or activates purified firefly luciferase, miR-21 counter-screen; purified FLuc, Km substrates, luminescence inhibition; Potency, µM (series often up to 57.5 µM), most hits filed as inhibitors; 360,000 tested, 6.9% active; P08659; further: nearly all actives have a fitted effect of over 55% in size
Target sequence (P08659 whole entry, looked up): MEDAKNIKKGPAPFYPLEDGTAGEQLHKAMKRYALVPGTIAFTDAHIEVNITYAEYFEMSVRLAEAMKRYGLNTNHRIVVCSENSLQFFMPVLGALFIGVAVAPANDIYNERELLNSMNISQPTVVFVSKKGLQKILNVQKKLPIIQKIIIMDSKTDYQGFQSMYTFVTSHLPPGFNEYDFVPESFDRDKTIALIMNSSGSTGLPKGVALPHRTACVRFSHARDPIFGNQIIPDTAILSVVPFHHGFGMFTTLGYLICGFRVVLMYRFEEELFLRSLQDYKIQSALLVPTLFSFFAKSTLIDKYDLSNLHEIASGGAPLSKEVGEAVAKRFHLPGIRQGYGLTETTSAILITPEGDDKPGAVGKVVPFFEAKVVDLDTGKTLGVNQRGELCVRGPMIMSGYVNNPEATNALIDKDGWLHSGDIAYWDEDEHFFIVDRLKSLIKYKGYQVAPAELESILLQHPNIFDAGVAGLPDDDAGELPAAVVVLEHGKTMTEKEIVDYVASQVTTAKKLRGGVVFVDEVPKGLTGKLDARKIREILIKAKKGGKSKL
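Biochemical qHTS of compounds, final roughly 60 µM downward over six points, against 10 nM purified firefly luciferase using Km concentrations of substrates (10 uM D-luciferin, 10 uM ATP) in Tris acetate pH 7.5 buffer; luminescence output.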
Rab9 prom act = Rab9 promoter activation; AID 485297; Potency, µM (doses to about 9.22 µM), actives largely listed as activators; Huh7 Rab9 promoter-luciferase reporter, luminescence, 24 h; 320,000 tested, 2.8% active; further: nearly all actives have a fitted effect of over 60% in size
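Luciferase signal after 10 min detection reagent at ambient indicates Rab9 promoter upregulation; stably transfected Huh7 cells were treated 24 h with compound in DMSO at 37 °C, 5% CO2.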
NPC1 promoter act = activators of NPC1 promoter. Huh7 NPC1 promoter luciferase reporter, 24 h. Potency, µM (doses to about 9.22 µM), usual class: activators. 320,000 tested, 2.4% active; further: nearly all actives have a fitted effect of over 60% in size
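Huh7 cells stably carrying NPC1 promoter–luciferase, plated in Opti-MEM with 10% FBS for 2 h, were exposed to compound in DMSO for 24 h at 37 °C; luciferase reagent was added for 10 min and luminescence read.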
ELG1 repair inh = inhibitors of ELG1-dependent DNA repair in HEK293T cells | 330,000 tested, 2.3% active | HEK293T ELG1-luciferase reporter, luminescence, 16 h; DNA damage induced by 5-fluorouridine | Potency, µM (highest dose often 46.1 µM), usual class: inhibitors; further: nearly all actives have a fitted effect of over 55% in size
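HEK293T cells expressing luciferase-tagged ELG1 (2,000/well) received 5-Fluorouridine plus compound or DMSO for 16 hr at 37 °C. Luciferase was read by ONE-Glo luminescence after 30 min at room temperature.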
SMN2 splice enh = increases expression of the SMN2 splice variant. AID 1458. 210,000 tested, 2.8% active. HEK293 SMN2-luciferase splicing reporter, luminescence, 30-36 h. Potency, µM (highest dose often 46.1 µM), most hits filed as activators; further: nearly all actives have a fitted effect of over 55% in size
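HEK293 cells carry an SMN2 minigene-luciferase reporter in which exon 7 inclusion puts luciferase in frame. Cells were seeded at 2000 cells/well, attached for 10-12 hours, then exposed to compounds for 30-36 hours at 37C before ONE-Glo luminescence.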
ELG1 genotox = inducers of genotoxicity in HEK293T ELG1-luciferase cells. HEK293T ELG1-luciferase reporter, luminescence, 16 h. Potency, µM (doses to about 46 µM), actives largely listed as activators. 330,000 tested, 1.3% active; further: nearly all actives have a fitted effect of over 60% in size
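DMSO vehicle served as control against compound-treated ELG1-luciferase HEK293T cells; exposure lasted 16 hr at 37 °C and 5% CO2, followed by ONE-Glo luminescence detection after 30 min.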
Hits are given with their value. Hits are enriched below; roughly 9.2% of the tested compounds scored in any of these assays. The call rests on the fitted dose curve; in most records, active means well fitted curve in the direction sought with a large enough effect; inconclusive means small, poorly fitted or top-dose-only effect, or another doubt; inactive means no such curve, though single readings can be large; an effect the other way counts as inactive or inconclusive.

`COc1ccc(N(CC(=O)NCCc2ccc(C)cc2)S(=O)(=O)c2c(C)nn(C)c2C)cc1` gave FLuc modulator inactive and SMN2 splice enh inactive.
`COc1ccc(-c2cc(=O)c3ccccc3[nH]2)cc1` gave FLuc modulator inconclusive, Rab9 prom act inactive, NPC1 promoter act inactive, ELG1 repair inh inactive, SMN2 splice enh inactive and ELG1 genotox inactive.
For COc1ccc(CNC(=O)CCc2c(C)nn(-c3ccc(N4CCCC4)nn3)c2C)c(OC)c1 the results were FLuc modulator inactive.
Screening COc1ccccc1-c1nnc(SCC(=O)Nc2ccc(N3CCOCC3)cc2)n1C returned FLuc modulator 19µM, Rab9 prom act inactive, NPC1 promoter act inactive, ELG1 repair inh inconclusive and ELG1 genotox inactive.
`COc1ccccc1C(=O)NC(CCSC)C(=O)Nc1ccc(C)c(S(=O)(=O)N2CCOCC2)c1` (stereo not given) gave ELG1 repair inh inconclusive and ELG1 genotox inactive.
Screening CCCC(=O)N1CCc2cc(OC)c(OC)cc2C1COc1ccc2c(C)cc(=O)oc2c1 (stereo not given) returned FLuc modulator inactive and SMN2 splice enh inactive.
Screening Cc1ccc(NC(=O)c2ccc(F)cc2)nc1 returned FLuc modulator inactive, Rab9 prom act inactive, NPC1 promoter act inactive, ELG1 repair inh inactive and ELG1 genotox inactive.
Cc1ccc2c(c1)C(=O)C(=O)N2Cc1ccc(OC(C)C)cc1 was read as FLuc modulator inactive and SMN2 splice enh inactive.
Screening COc1ccc(/C=N/Nc2ccccn2)cc1OC returned FLuc modulator 7.6µM, Rab9 prom act inconclusive, NPC1 promoter act inconclusive, ELG1 repair inh inconclusive and ELG1 genotox inconclusive.
COc1ccc(/C=N/NC(=O)c2cc(C3CC3)[nH]n2)cc1OC was read as FLuc modulator inconclusive, Rab9 prom act inactive, NPC1 promoter act inactive, ELG1 repair inh inactive and ELG1 genotox inactive.
For COc1ccc(CNC(=O)CCC2N=C3c4ccccc4N=C(SCc4ccc(F)cc4)N3C2=O)cc1 (stereo not given) the results were FLuc modulator inactive.
Screening COc1cc(C(=S)N2CCCC2)ccc1OS(=O)(=O)c1ccc(NC(C)=O)cc1 returned FLuc modulator inactive, Rab9 prom act inactive, NPC1 promoter act inactive, ELG1 repair inh inconclusive, SMN2 splice enh inactive and ELG1 genotox inactive.
Screening CC1(C)CC(=O)c2c(O)cc(OCc3ccc([N+](=O)[O-])cc3)cc2O1 returned FLuc modulator 4.8µM, Rab9 prom act 3.5µM, NPC1 promoter act 2.5µM, ELG1 repair inh inconclusive, SMN2 splice enh inactive and ELG1 genotox inconclusive.
Screening O=C(CN1C(=O)/C(=C/c2ccco2)SC1=S)Nc1ccc(C(=O)O)c(O)c1 returned FLuc modulator 19µM, Rab9 prom act inactive, NPC1 promoter act inactive, ELG1 repair inh inactive and ELG1 genotox inactive.
COc1cccc(C2CC(=O)Nc3cc(OC)c(OC)c(OC)c32)c1OC(C)C (stereo not given) was read as FLuc modulator inactive and SMN2 splice enh 17.8µM.
Screening N#CC1(NC(=O)COc2ccc3ccc(=O)oc3c2)CCCCC1 returned FLuc modulator inactive, Rab9 prom act inactive, NPC1 promoter act inactive, ELG1 repair inh inactive and ELG1 genotox inconclusive.
`Cc1ccc(C(=O)Nc2onc3c2CCCC3)cc1` gave FLuc modulator 0.3µM and SMN2 splice enh 2.5µM.
`COCCOC(=O)c1c(NC(=O)CN2CCCc3ccccc32)sc(C(N)=O)c1C` gave FLuc modulator inactive, Rab9 prom act inactive, NPC1 promoter act inactive, ELG1 repair inh 7.31µM and ELG1 genotox inactive.
O=c1c2c(nc3c(-c4ccc(Cl)cc4)c[nH]n13)CCC2 was read as FLuc modulator inconclusive, Rab9 prom act inactive, NPC1 promoter act inactive, ELG1 repair inh 13µM, SMN2 splice enh inactive and ELG1 genotox inactive.
Screening CN1CCc2c(sc(NC(=O)C3CCN(S(=O)(=O)c4cccs4)CC3)c2C(N)=O)C1 returned FLuc modulator inactive, Rab9 prom act inactive, NPC1 promoter act inactive, ELG1 repair inh inactive and ELG1 genotox inactive.
`COCCNS(=O)(=O)c1cc(C(=O)O)ccc1OC` gave FLuc modulator inactive, Rab9 prom act inactive, NPC1 promoter act inactive, ELG1 repair inh inactive and ELG1 genotox inactive.
`Cc1ccc(Nc2ncnc3c2nc2n3CCCC2)cc1F` gave FLuc modulator 13.5µM.
Screening Cn1cccc1/C=C1\SC(=O)N(c2ccccc2)C1=O returned FLuc modulator 2.4µM, Rab9 prom act 0.71µM, NPC1 promoter act 2µM, ELG1 repair inh inconclusive, SMN2 splice enh 11µM and ELG1 genotox inconclusive.
`COc1ccc(C2c3c(-c4ccccc4)n[nH]c3C(=O)N2c2ccc(C(=O)O)cc2)cc1` (stereo not given) gave FLuc modulator 16.9µM, Rab9 prom act inactive, NPC1 promoter act inactive, ELG1 repair inh inactive and ELG1 genotox inactive.
For O=C1Nc2ccccc2/C1=C\C(=O)c1ccccc1 the results were FLuc modulator inconclusive, Rab9 prom act inactive, NPC1 promoter act inactive, ELG1 repair inh inconclusive and ELG1 genotox inactive.
`O=C1CCC(=O)N1CCCCCc1nc(-c2ccccc2)no1` gave FLuc modulator inconclusive, Rab9 prom act inconclusive, NPC1 promoter act inactive, ELG1 repair inh inconclusive, SMN2 splice enh inactive and ELG1 genotox 21µM.
`COc1ccc(-c2cn3nc(N4CCC(C(=O)Nc5cccc(Cl)c5)CC4)sc3n2)cc1` gave FLuc modulator inactive.
For O=C(O)c1ccc(N/N=C2/CCCc3ccccc32)cc1 the results were FLuc modulator 9.5µM, Rab9 prom act 2.5µM, NPC1 promoter act 3.2µM, ELG1 repair inh inconclusive and ELG1 genotox inconclusive.
`COc1cc(OC)cc(C(=O)Oc2c(CN3CCOCC3)cc(Cl)c3cccnc23)c1` gave FLuc modulator inactive, Rab9 prom act inactive, NPC1 promoter act inactive, ELG1 repair inh 16µM and ELG1 genotox inactive.
Nc1cc(=O)[nH]c(SCC(=O)Nc2ccc(N3CCOCC3)cc2)n1 was read as ELG1 repair inh inactive and ELG1 genotox inactive.
For COc1cc2c(cc1NC(=O)/C=C/c1cc(OC)c(OC)c(OC)c1)oc1ccccc12 the results were FLuc modulator inactive, Rab9 prom act inactive, NPC1 promoter act inactive, ELG1 repair inh 5.8µM, SMN2 splice enh inactive and ELG1 genotox inactive.
`CCOC(=O)C1CCN(C(C(=O)Nc2ccc3c(c2)OCCO3)c2ccccc2)CC1` (stereo not given) gave FLuc modulator inactive, Rab9 prom act inactive, NPC1 promoter act inactive, ELG1 repair inh inactive, SMN2 splice enh inactive and ELG1 genotox inactive.

Compound activity as filed in PubChem BioAssay.
